The panel holds about 79,000 compounds, 15% with a hit somewhere; the sample as a whole holds those more often. Values without a mark were called inactive. Active and inactive are the calls of the source. Rule as the data show it: active = growth inhibition above about 70%; inactive = the rest.

A short description of assay [1]: NCI Yeast Anticancer Drug Screen. Data for the rad50 strain (AID 155).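 Also: 0% = growth of vehicle-only cultures of the same strain.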 Conditions: S. cerevisiae rad50 strain growth inhibition, hits give high values; at 50.0 µM unless noted. The method in brief:
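Inhibition values express reduced yeast growth in compound-treated cultures relative to vehicle-treated controls.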

A short description of assay [2]: NCI Yeast Anticancer Drug Screen. Data for the mec2-1 strain (AID 157). Conditions: S. cerevisiae mec2-1 strain, hits give high values; at 50.0 µM unless noted. In short, it runs like this:
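Using mec2-1 yeast: add compound, measure growth, express inhibition versus vehicle-treated cultures.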

A short description of assay [3]: NCI Yeast Anticancer Drug Screen. Data for the sgs1 mgt1 strain (AID 161).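 Also: 0% = growth of cultures given vehicle only.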 Conditions: S. cerevisiae sgs1 mgt1 strain, hits give high values; at 50.0 µM unless noted. The method in brief:
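Growth of a repair-deficient yeast mutant was monitored after compound treatment and expressed as inhibition relative to vehicle-treated cultures.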

A short description of assay [4]: NCI Yeast Anticancer Drug Screen. Data for the cln2 rad14 strain (AID 165).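 Also: 0% = growth equal to vehicle treated cultures.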 Conditions: S. cerevisiae cln2 rad14 strain, hits give high values; at 50.0 µM unless noted. In short, it runs like this: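 Yeast strain cln2 rad14, bearing defects in cell cycle control and DNA repair, serves as the test system; values reflect growth inhibition compared with vehicle.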
Assay [5] in a line: NCI Yeast Anticancer Drug Screen. Data for the bub3 strain (AID 167). Conditions: S. cerevisiae bub3 mutant strain, hits give high values; at 50.0 µM unless noted. The method in brief: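 Steps: expose the mutant yeast strain to compound; grow alongside vehicle-treated cultures; measure growth; express inhibition against the vehicle cultures.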
Assay [6] in a line: NCI Yeast Anticancer Drug Screen. Data for the mlh1 rad18 strain (AID 175). Conditions: S. cerevisiae mlh1 rad18 strain growth inhibition, hits give high values; at 50.0 µM unless noted. The method in brief:
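Steps: expose repair-defective yeast to compound; measure growth; express inhibition against vehicle-treated controls.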

For the compound `CCC[CH2][Sn]1([CH2]CCC)[O]C2C(CO)OC(n3c(Br)c(C#N)c4c(N)ncnc43)C2[O]1` (stereo unspecified), the growth inhibition is 98.4% (active) in assay [1]; 98.5% (active) in assay [2]; 98.7% (active) in assay [3]; 98.7% (active) in assay [4]; 97.7% (active) in assay [5]; 98% (active) in assay [6].
In the case of `CCNC(=O)COc1ccc(Cl)c(C)c1`, the growth inhibition in assay [1] is -13.6%; in assay [2], -31.9%; in assay [3], -30.4%; in assay [4], -33.8%; in assay [5] it was -23.2%; in assay [6], -29.7%.
For `CCOC(=O)C1=CN=C2C(=O)N(c3ccccc3)N(C)C2(C)C1=N` (stereo unspecified), the growth inhibition in assay [1] was -4.8%; in assay [2], 0.95%; in assay [3], -19.4%; in assay [4], 10.8%; in assay [5], -11.2%; in assay [6], 12.9%.
As to `O=S(=O)([O-])[O-].O=c1[nH]cnc2[nH]ncc12.O=c1[nH]cnc2[nH]ncc12.[Zn+2]`, the growth inhibition in assay [1] was -26.2%; in assay [2], 4.15%; in assay [3], -15.9%; in assay [4] it was 3.65%; in assay [5], -20.8%; in assay [6], -17.6%.
Consider `N#Cc1c(C(F)(F)F)cc(-c2cccs2)nc1SC(C(=O)Nc1cc(C(F)(F)F)cc(C(F)(F)F)c1)c1ccccc1` (stereo unspecified), for which the growth inhibition in assay [1] is 13.6%; in assay [2], -13.8%; in assay [3], 9.5%; in assay [4], 17.3%; in assay [5], 9.1%; in assay [6] it was 10.4%.
With `O=C(c1ccccc1)C(Oc1ccccc1)c1ccccc1` (stereo unspecified), the growth inhibition was 39.5% in assay [1]; 19.2% in assay [2]; 37.8% in assay [3]; 36% in assay [4]; 6.9% in assay [5]; 60% in assay [6].
With `Oc1ccccc1-c1cc(-c2ccccc2)nc(NCCCNc2nc(-c3ccccc3)cc(-c3ccccc3O)n2)n1`, the growth inhibition is -11.2% in assay [1]; 8% in assay [2]; -5.3% in assay [3]; -14.8% in assay [4]; 35% in assay [5]; 14.2% in assay [6].
For the compound `CC(=O)CC(C)(C)c1cc(-c2ccccc2)on1`, the growth inhibition in assay [1] is 20.8%; in assay [2], 5.4%; in assay [3], -6.25%; in assay [4], -61.6%; in assay [5] it was 19.4%; in assay [6], 12.8%.
With `CCOc1cc(/C=N/NC(=O)c2ccccc2NC(=O)c2ccccc2Cl)ccc1O`, the growth inhibition in assay [1] was 11.3%; in assay [2], -1.9%; in assay [3], -7.05%; in assay [4], -1.8%; in assay [5] it was 3.05%; in assay [6] it was -9.3%.
As to `CCOC(=O)c1nnsc1N/N=C\c1ccc([N+](=O)[O-])cc1`, the growth inhibition in assay [1] was -5.05%; in assay [2], -15%; in assay [3], -25.7%; in assay [4], 12.3%; in assay [5] it was -19.5%; in assay [6] it was 14.3%.
As to `CC1=NN(C(=O)Nc2ccc(Cl)cc2)C(=O)C2CCC(=O)N12` (stereo unspecified), the growth inhibition in assay [1] was 2.6%; in assay [2], 0.6%; in assay [3] it was 1.1%; in assay [4], 2.7%; in assay [5] it was -0.45%; in assay [6] it was 27%.
Take `COC(=O)C(CCSC)NC(=O)C1CSC(C)(C)N1C=O` (stereo unspecified): the growth inhibition in assay [1] was 0.65%; in assay [2], 0.2%; in assay [3], 39.2%; in assay [4], -1.85%; in assay [5], 44.5%; in assay [6] it was -1.85%.
On to `NC1=NC(=O)/C(=C/c2ccccc2[N+](=O)[O-])C(N)=N1`, for which the growth inhibition in assay [1] is -26.9%; in assay [2], -0.05%; in assay [3], 10.8%; in assay [4], 4.8%; in assay [5], -5.6%; in assay [6] it was 24.1%.
In the case of `Nc1ncnc(N)c1NC(=O)c1cccnc1`, the growth inhibition was 8.7% in assay [1]; -6% in assay [2]; 7.65% in assay [3]; -40% in assay [4]; -2.05% in assay [5]; 5.5% in assay [6].
Turning to `CN1N=C(c2ccncc2)OC1c1cccc(F)c1` (stereo unspecified), the growth inhibition was -58% in assay [1]; -45.4% in assay [2]; -25.6% in assay [3]; 6.5% in assay [4]; 4.9% in assay [5]; -16% in assay [6].
On to `c1ccc2nn(C3CCCO3)nc2c1` (stereo unspecified), for which the growth inhibition in assay [1] was 0.75%; in assay [2], -16.5%; in assay [3] it was -21.9%; in assay [4] it was -29.4%; in assay [5] it was 3.15%; in assay [6], -43.5%.
Take `O=C(O)c1ccc(Cl)o1`: the growth inhibition is 7.7% in assay [1]; -3.6% in assay [2]; -23.1% in assay [3]; -1.05% in assay [4]; 10.1% in assay [5]; 5.6% in assay [6].
With `O=CNc1cccnc1C1OCCO1`, the growth inhibition is 4.85% in assay [1]; 5.85% in assay [2]; 2% in assay [3]; -13.3% in assay [4]; -4.75% in assay [5]; 7.65% in assay [6].
Consider `CSc1nc(N)c2cnn(Cc3ccccc3)c2n1`, for which the growth inhibition in assay [1] is 28.4%; in assay [2] it was 12.5%; in assay [3], 34%; in assay [4], 8.95%; in assay [5], 31.4%; in assay [6], 31.4%.
Regarding `SCCNCc1ccccc1`, the growth inhibition is 20.9% in assay [1]; -13.1% in assay [2]; 6.9% in assay [3]; 9.85% in assay [4]; 6.9% in assay [5]; 10.2% in assay [6].
For the compound `ClC(Cl)(Cl)c1ncnc2nc[nH]c12`, the growth inhibition in assay [1] was -15.1%; in assay [2] it was -11.8%; in assay [3] it was 0.5%; in assay [4], 9.95%; in assay [5], -16.9%; in assay [6], 13.3%.

The record behind these values is PubChem BioAssay (NCI).
